A number with no mark means an inactive call. Active and inactive are the calls of the source. Cut-off read from the data, not from the text of the source: active = fold change mostly below about -2 (no sharp cut-off); inactive = mostly above about -1.8.
assay: TERT promoter activity modulators, primary screen, cell-based, luciferase reporter, human (AID 1259240); settings: A2780 TERT promoter luciferase reporter, 16 h; at 20 µM, fold versus average of vehicle-only wells

Structure (SMILES) | fold change | outcome
O=C(CC1C(=O)N(c2cccc(Cl)c2)C(=O)N1Cc1cccs1)Nc1ccccc1 (centres undefined) | 1.26 | –
COc1ccc2c(NCC3=CC=CC3)cc(C)nc2c1 | -1.73 | –
Fc1ccc(-c2nnc3ccc(NCCN4CCOCC4)nn23)cc1 | -1.13 | –
NC(=O)c1c(NC(=O)c2csc3c2CCCC3)sc2c1CCCC2 | -1.89 | –
CC(C)CCNC(=O)C1CCC(CNS(=O)(=O)c2cccc3nsnc23)CC1 (centres undefined) | -1.62 | –
COc1ccc(-c2nc3s/c(=C\c4cccc(Cl)c4)c(=O)n3n2)cc1OC | -1.08 | –
O=C(Cc1ccc(NC2=NC3CS(=O)(=O)CC3S2)cc1)Nc1ccc(F)cc1 (centres undefined) | -1.7 | –
CCc1ccc2nc(Nc3nccc(C)n3)nc(C)c2c1 | 1.83 | –
COc1ccc2cc3c(N)nn(C(=O)c4cncc(Br)c4)c3nc2c1 | -1.5 | –
Cc1ccc(CN2C(=O)/C(=C/c3c(NCCO)nc4ccc(C)cn4c3=O)SC2=S)cc1 | -1.97 | –
CCc1ccc2c(c1)c1n[nH]c(=S)nc1n2C | -1.88 | –
O=C1C(=O)N(CC(=O)N2CCCCC2)c2ccccc21 | 1.04 | –
Cc1cc(=O)oc2c1c(C)nn2-c1ccc(C(=O)O)cc1 | -2.62 (active) | –
CCOc1cc(C2c3c(oc4ccc(F)cc4c3=O)C(=O)N2Cc2ccc(F)cc2)ccc1O (centres undefined) | -3.2 (active) | –
O=C(NCCCN1CCCC1)C(=O)Nc1ccc2nc3n(c(=O)c2c1)CCCCC3 | 1.01 | –
Cc1nnc2ccc(N3CCC(C(N)=O)(N4CCCCC4)CC3)nn12 | -1.03 | –
CCSC1=NSC2=NC(=O)/C(=C\c3coc4ccccc4c3=O)C(=N)N12 | 1.16 | –
Cc1nn(-c2nc3ccccc3[nH]2)c(=O)c2ccccc12 | -14.7 (active) | –
CCc1ccc(N2CC(O)=C(c3nc4ccccc4c(=O)[nH]3)C2=N)cc1 | – | inactive
CN(CC(=O)NCc1ccco1)S(=O)(=O)c1ccc2c(c1)c(=O)n(C)c(=O)n2C | -1.15 | –

Structure (SMILES) | fold change | outcome
Cc1ccc(CNc2nnc(Cc3ccncc3)c3ccccc23)cc1 | -1.59 | –
CCc1cc(C)cc(OCC(O)Cn2cnc3ccccc32)c1 (centres undefined) | -1.77 | –
Nc1nc(SCC(=O)c2ccc(O)cc2O)n[nH]1 | -1.59 | –
O=C1c2cccnc2C(=O)N1CNc1ccc(Cl)cc1 | 1.07 | –
O=C(Cn1ncc2c3ccccc3n(Cc3ccccc3)c2c1=O)N1CCCC1 | -1.21 | –
CCc1c2c(nc3sc(C(=O)NCc4ccc5c(c4)OCO5)c(N)c13)CC(C)(C)CC2=O | -1.01 | –
Cc1ccn(CN2CCN(Cn3ccc(C)n3)C2=S)n1 | 1.29 | –
O=C(CSc1nc(-c2cccs2)cc(C(F)(F)F)n1)NCc1cccnc1 | -2.7 (active) | –
Cc1cccc2sc(NC(=O)c3ccc(CNc4c(NC5CCCC5)c(=O)c4=O)cc3)nc12 | -1.04 | –
C=CCN(C(=O)C1CCC(CNS(=O)(=O)c2cccc3nsnc23)CC1)C1CCCCC1 (centres undefined) | -1.05 | –
CC1CCC(NC(=O)Cn2c(=O)c(C(F)(F)F)nc3ccccc32)CC1 (centres undefined) | -1.07 | –
O=c1oc2cc(O)ccc2cc1S(=O)(=O)c1ccc(Cl)cc1 | -2.04 (active) | –
Cc1cccc(CNc2nc(N)n(-c3ccccc3)n2)c1 | 1.27 | –
Cc1nc2c(-c3ccccc3)c(C)nn2c(C)c1CCC(=O)NO | -1.49 | –
O=C(Cn1c(=O)c(C(F)(F)F)nc2ccccc21)N1CCCC1 | -1.02 | –
Cn1c(CC(=O)NC(C)(C)CO)c(Sc2ccccc2)c2ccccc21 | -2.11 (active) | –
CCOC(=O)c1nn(-c2ccc(F)cc2)c(=O)c2c(NC(=O)CCCl)scc12 | -3.04 (active) | –
O=c1[nH]cnc2c1c(-c1ccccc1)cn2-c1ccc(F)cc1 | – | inactive
Cc1ccc(Cn2ccc(NC(=O)c3noc(C(C)C)c3[N+](=O)[O-])n2)cc1 | -2.42 (active) | –
